Screens deposited in PubChem by National Center for Advancing Translational Sciences (NCATS).
Methyltransferases – Primary Screen for Target Class Profiling of Small Molecule Inhibitors of Methyltransferases; purified enzyme, MTase-Glo SAH luminescence; hits give low values; actives 3.9% (n = 25,000); calls only at 40 µM; call rule not given here
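Each enzyme was assayed with SAM and its substrate. SAH formation detected by MTase-Glo luminescence; single-point 40 uM screen[…].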
MTase-Glo ctr – counter-screen for methyltransferase inhibitors: coupling enzymes without methyltransferase; shares compounds with Methyltransferases; MTase-Glo coupled enzymes, SAH conversion luminescence, no MTase; Potency, µM (highest dose often 57.3 µM), actives largely listed as inhibitors; actives 6% (n = 180); active = well fitted inhibition curve with a large enough effect; inconclusive = small, poorly fitted or top-dose-only effect
A number is an active result; 0 = inactive; ? = inconclusive; + = active, no number. The sample as a whole holds a higher share of hits than the screen did.

SMILES | Methyltransferases | others
CC(C(=O)NCc1cccnc1)n1ccc2cc(S(=O)(=O)N3CCCC3)ccc21 (stereo unspecified) | 0
CC(C)N1Cc2cc(C(=O)NC3CCN(Cc4ccccc4)CC3)sc2C1 | 0
CCOc1ccc(CN2C(=O)c3cc4ccccc4n3CC2(C)C(=O)NCCC(C)C)cc1 (stereo unspecified) | 0
CN(Cc1ccccc1)C1(C(=O)NC2CCC(O)CC2)Cc2ccccc2C1 (stereo unspecified) | + | MTase-Glo ctr=0
COc1ccccc1CNC(=O)c1ccc2c(=O)nc3c(-c4ccc(Cl)cc4)n[nH]n3c2c1 | 0
CC1CCCCN1CCCNC(=O)c1cc2c(s1)CN(C1CCCC1)C2 (stereo unspecified) | + | MTase-Glo ctr=0
CC1(C(=O)NC2CCCCC2)Cn2c(ccc2-c2ccco2)C(=O)N1CCc1ccco1 (stereo unspecified) | 0
CCc1cccc(N2C(=O)c3ccccc3CC2(C)C(=O)NCc2ccccc2)c1 (stereo unspecified) | 0
CNC(=O)c1cc(-c2cnc(OC)nc2)cc2c1OCCN2Cc1cccnc1 | 0
C=CC(C)(O)CC/C=C(\C)C(=O)O[C@@H]1[C@@H](O)[C@H](OC(C)(C=C)CC/C=C(\C)C(=O)O[C@@H]2O[C@H](CO)[C@@H](O)[C@H](O)[C@H]2O)O[C@H](CO)[C@H]1OC(=O)/C(C)=C/CCC(C)(O)C=C (stereo partly specified) | 0
Cn1c(=O)c2ccc(C(=O)NC3CCCC3)cc2n2c(SCC(=O)Nc3ccc(F)cc3)nnc12 | 0
CCc1ccc(-c2cc3n(n2)CC(C)(C(=O)NC2CCCCC2)N(CCN(CC)CC)C3=O)cc1 (stereo unspecified) | 0
CC1(C(=O)NC2CCCCCCC2)Cn2c(cc3occc32)C(=O)N1CCCN1CCCC1 (stereo unspecified) | 0
O=C(NCCc1ccc(Cl)cc1)c1ccc2c(=O)nc3c(-c4cccc(F)c4)n[nH]n3c2c1 | 0
Cn1c(C(=O)NCCN2CCCCC2)cc2c1CCN(Cc1cccc(F)c1)C2 | + | MTase-Glo ctr=0
Nc1ccc(CCNc2ncnc3c2ncn3C2OC(CO)C(O)C2O)cc1 (stereo unspecified) | 0
Cc1cccc2nc(CNC(=O)c3cccc(C4CCNC4)c3)cn12 (stereo unspecified) | 0
COc1cccc(NC(=O)C2(C)CCc3cnc(NCc4ccccc4)nc32)c1 (stereo unspecified) | 0
Cc1ccccc1CN1C(=O)c2cc3occc3n2CC1(C)C(=O)NC1CCCCCCC1 (stereo unspecified) | 0
Cc1ccc(C(=O)Cn2nc3n(CC(C)C)c(=O)c4ccc(C(=O)NCC(C)C)cc4n3c2=O)c(C)c1 | 0
C/C(=C\CCC(C)(C)O)CCO[C@@H]1O[C@H](CO[C@@H]2O[C@@H](C)[C@H](O)[C@@H](O)[C@H]2O)[C@@H](O)[C@H](O)[C@H]1O | 0
COc1ccc(CNC(=O)C2(C)Cn3cnc(C(=O)Nc4cccc5c4CCCC5)c3C(=O)N2C2CC2)cc1 (stereo unspecified) | 0
CCOC(=O)c1cnc2ccc(Br)cc2c1Nc1cccc(C(C)=O)c1 | 0
CCOC(=O)c1ccc2c(c1)[C@@H]1C=CC[C@@H]1[C@H](c1ccc(C)cc1)N2 | 0
Cc1ccc(Cn2nc3n(Cc4ccc(F)cc4)c(=O)c4ccccc4n3c2=O)cc1 | 0
SMILES | Methyltransferases | others
O=C(CCc1nnc2n(Cc3ccc(F)cc3)c(=O)c3ccccc3n12)N1CCN(c2ncccn2)CC1 | 0
CCC(C(=O)N1CCN(c2ccccn2)CC1)n1ccc2cc(S(=O)(=O)N3CCCCC3)ccc21 (stereo unspecified) | 0
CCc1ccc(-c2cc3n(n2)CC(C)(C(=O)NC2CCCCC2)N(Cc2ccccc2)C3=O)cc1 (stereo unspecified) | 0
O=C(C[C@@H]1CCNC[C@@H]1Cc1cc(CSc2ccccc2)on1)N1CCN(c2ccccc2)CC1 | 0
CC(C)NC(=O)c1ccc2c(=O)n(C(C)C)c3nn(CC(=O)N(C)c4ccc(F)cc4)c(=O)n3c2c1 | 0
CCOC(=O)c1ccc(Nc2ncnc3ccc(Br)cc23)cc1 | 0
CSC(=O)OCC1=C[C@@H]2OC(=O)C3=CO[C@@H](O[C@@H]4O[C@H](CO)[C@@H](O)[C@H](O)[C@H]4O)[C@H]1[C@@H]32 | +
Cc1nn2c(c1-c1ccccc1OCc1ccccc1)N(C(=O)Cc1ccccc1)CCC2 | 0
CC1(C(=O)NC2CCCCCC2)Cn2c(nc3ccccc32)C(=O)N1CC1CCCO1 (stereo unspecified) | 0
CCC(C)NC(=O)c1ccc2c(=O)n(Cc3ccccc3)c3nn(CC(N)=O)c(=O)n3c2c1 (stereo unspecified) | 0
Cc1cccc(N2C(=O)c3cc4sccc4n3CC2(C)C(=O)NC2CCCCC2)c1C (stereo unspecified) | 0
CC(=O)Nc1cc(-c2cc(C(=O)NCc3cccnc3)c3c(c2)N(C)CCO3)ccn1 | + | MTase-Glo ctr=0
Cn1c(=O)c2ccnn2c2ccc(C(=O)NCC3CCN(Cc4ccccc4F)CC3)cc21 | + | MTase-Glo ctr=0
Cn1cc(-c2cc3c(ccn3Cc3ccncc3)c(N3CCOCC3)n2)cn1 | + | MTase-Glo ctr=0
C=C(C(=O)O)C1CC(OC(=O)CC(C)CC)C2(C)CCCC(=C)C2C1 (stereo unspecified) | 0
Cc1cc2c(cc1S(=O)(=O)N1CCN(c3ccccn3)CC1)n(C)c(=O)n2C | 0
COc1ccc(-c2nnn3c2nc(N2CCOCC2)c2ccccc23)cc1 | 0
Cc1cc2[nH]c(=O)[nH]c2cc1S(=O)(=O)NCCc1ccccc1 | 0
CC(C)Oc1ccc(CN2C(=O)c3cc4occc4n3CC2(C)C(=O)NC2CCCCC2)cc1 (stereo unspecified) | 0
COc1ccccc1CNC(=O)CCc1nnc2n(Cc3ccc(Cl)cc3)c(=O)c3ccccc3n12 | 0
O=S(=O)(Nc1cccnc1)c1ccc(Cl)c(-c2nnc(-c3ccccc3)o2)c1 | 0
COc1cc(CC(COC2OC(CO)C(O)C(O)C2O)c2cc(/C=C/CO)cc(OC)c2O)ccc1O (stereo unspecified) | 0
CC(C)OCCCNC(=O)C1c2c(n(C)c3ccccc23)SCC(=O)N1Cc1ccc2c(c1)OCO2 (stereo unspecified) | 0
COc1ccc2cc3n(c2c1)CC(C)(C(=O)NC1CCCC1)N(c1cccc(Cl)c1)C3=O (stereo unspecified) | 0
COc1cccc(CN2CC(=O)N(Cc3ccc(F)cc3)c3ccccc3S2(=O)=O)c1 | 0
SMILES | Methyltransferases | others
COc1cncc(Nc2ncc(-c3ccccc3OC)c3c2OCC3)c1 | + | MTase-Glo ctr=0
COC(=O)c1ncn2c1C(=O)N(Cc1ccc(Cl)cc1)C(C)(C(=O)NC1CCCCC1)C2 (stereo unspecified) | 0
c1ccc(-c2cc3c(cn2)NCCN(CC2CC2)C3)cc1 | + | MTase-Glo ctr=0
Cc1cccc(CN2C(=O)c3ccccc3CC2(C)C(=O)NCc2ccccc2C)c1 (stereo unspecified) | 0
CCC(C)NC(=O)c1ccc2c(=O)nc3c(-c4cccc(C)c4)n[nH]n3c2c1 (stereo unspecified) | 0
COc1ccc(N2CCN(C(=O)c3cc(NC(C)=O)cc4nc(C)ccc34)CC2)cc1 | + | MTase-Glo ctr=0
CCCn1c(=O)c2ccc(C(=O)NCC(C)C)cc2n2c(=O)n(Cc3c(F)cccc3Cl)nc12 | 0
CC1CCCN(C(=O)Cn2c(=O)oc3cc(S(=O)(=O)NCc4ccccc4)ccc32)C1 (stereo unspecified) | 0
Cc1cccc(CNC(=O)c2cc3n(n2)CC(C)(C(=O)NCCC(C)C)N(C)C3=O)c1 (stereo unspecified) | 0
CC1CCCCN1CCCN1C(=O)c2cc3occc3n2CC1(C)C(=O)NC1CCCCCC1 (stereo unspecified) | 0
COC(=O)c1cc2n(n1)CC(C)(C(=O)NC1CCCCCC1)N(c1ccc(C)cc1C)C2=O (stereo unspecified) | 0
CCC(C)NC(=O)c1ccc2c(=O)n(C)c3nnc(SCc4ccc(N5CCCC5=O)cc4)n3c2c1 (stereo unspecified) | 0
CCOC(=O)C1CCCN(c2nc3c(S(=O)(=O)c4ccc(C)c(C)c4)nnn3c3ccccc23)C1 (stereo unspecified) | 0
CCNc1ncc(CN2CCN(c3ccncc3)CC2)cn1 | + | MTase-Glo ctr=0
C[S+](=O)([O-])N1CCC(Cn2ccc3c(N4CCOCC4)nc(-c4cccc5[nH]ncc45)cc32)CC1 | + | MTase-Glo ctr=0
Cc1noc(C)c1-c1cc(-c2ccc(CN(C)C)cc2)cn2cncc12 | + | MTase-Glo ctr=0
